The source of these data is PubChem BioAssay (Tox21).

Results filed as inconclusive are left out. Values without a mark were called inactive. The source made the active and inactive calls. Calls come from the whole dose curve; as a rule, active = well fitted activation curve with a large enough effect in the repeat runs; inconclusive = weak or mixed curves; inactive = no such curve, though single readings can be large or run the other way.
% is set by controls: 0 for no effect and ±100 for the full control effect; potency is the fitted concentration of half-maximal effect.

Nuclear receptor subfamily 1 group I member 3 (Homo sapiens), sequence (Q14994 whole entry, looked up): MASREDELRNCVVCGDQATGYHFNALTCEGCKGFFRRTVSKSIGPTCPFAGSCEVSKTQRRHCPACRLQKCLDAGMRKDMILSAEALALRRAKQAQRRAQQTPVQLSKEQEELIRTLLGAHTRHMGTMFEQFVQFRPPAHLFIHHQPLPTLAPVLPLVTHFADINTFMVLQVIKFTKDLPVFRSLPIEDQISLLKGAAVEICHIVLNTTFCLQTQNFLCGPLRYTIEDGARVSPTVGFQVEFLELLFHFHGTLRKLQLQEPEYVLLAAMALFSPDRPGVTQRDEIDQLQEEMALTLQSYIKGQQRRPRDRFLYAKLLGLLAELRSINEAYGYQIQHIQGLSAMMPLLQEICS

This test has as its target Nuclear receptor subfamily 1 group I member 3 (Homo sapiens) (UniProt Q14994). The test is described as follows: qHTS assay to identify small molecule agonists of the constitutive androstane receptor (CAR) signaling pathway (AID 1224839).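 For activation: HepG2 cells stably carrying human CAR and a CYP2B6 luciferase reporter.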 Note: nearly all actives have a fitted effect of over 15% in size. To be noted: HepG2 hCAR CYP2B6-luciferase, agonist mode, 24 h; series mostly up to 92.4 µM; activation: at the top concentration. From the text: National Center for Advancing Translational Sciences [NCATS] NIH Chemical Genomics Center [NCGC] U.S. Environmental Protection Agency [EPA] National Institutes of Environmental Health Sciences [NIEHS] National Toxicology Program [NTP] Assay overview: The constitutive androstane receptor (CAR) is a nuclear receptor which regulates multiple drug metabolizing enzymes (DMEs) and transporters. Activating CAR will generally increase the transcription and subsequent translation of CYP2B6 and CYP3A4. These two DMEs represent about 50% of the drug metabolizing potential in the body. […] Recently, there have also been studies performed indicating CARs role in energy metabolism and cancer therapy. Therefore, inducing CARs activity could have a potential effect on diabetes and cancer. Identifying environmental toxins and compounds which modulate CAR, through the use of the Tox21 10K compound collection, will be an important step in determining the toxicity and potential therapeutic effects these factors will have on the human body.
Assay Protocol Summary: A double-stable (hCAR and CYP2B6-2.2kb) transfected cell line, derived from human hepatoma (HepG2) cells, was utilized for the duration of the quantitative high-throughput screens. The HepG2-CYP2B6-hCAR cells suspended in DMEM culture medium supplemented with 10% FBS, 5 ug/mL blasticidin, 0.5 mg/mL geneticin, 100 U/mL penicillin and 100 ug/mL streptomycin were dispensed at 2500 cells/4 uL/well in 1536-well white solid bottom plates using a Multidrop Combi. After the assay plates were incubated at 37 C/5% CO2 for 4 hrs, 23 nL of compounds at 15 concentrations (from 5-48 columns) or positive control (from 1 to 4 columns) were transferred to the assay plates using a Pintool station. One uL of PK11195, was added using a Flying Reagent Dispenser to generate a final concentration of 0.75 uM PK11195 inside each well. After a 24 hr incubation period at 37 C/5% CO2, four uL of ONE-Glo reagent was added into the assay plates using a Flying Reagent Dispenser. After a 30 min incubation period at room temperature, the luminescence intensity in the assay plates was measured using a ViewLux plate reader.
A general note: qHTS replaces the single test concentration by a dilution series.
In the case of `O=C(N[C@H]1CN2CCC1CC2)c1cc2ccoc2cn1`, the “activation” value is -2.8%. Still for that read-out and setting: the same measure for `O=C(NCO)NCO`: -0.955%. As for `CCOP(=S)(OCC)Oc1ncn(-c2ccccc2)n1`, the Potency is 30.6 µM (active). On to `Cc1nnc2n1-c1sc(CCC(=O)N3CCOCC3)cc1C(c1ccccc1Cl)=NC2`, for which the “activation” value was 1% [at 42.5 µM].

Turning to `CC1(C)COP(Oc2ccccc2)OC1`, the “activation” value was 5.25%. For `COc1cc(OC)nc(Sc2cccc(Cl)c2C(=O)O)n1`, the “activation” value was -1.78%.

On to `C[C@H]1CCC[C@H](O)CCCCCc2cc(O)cc(O)c2C(=O)O1`, for which the “activation” value is 4.87%. For `ClC(Cl)Br`, the “activation” value was 0.992%. As for `COc1cc(OC)nc(NC(=O)NS(=O)(=O)c2ncccc2OCC(F)(F)F)n1`, the “activation” value was -3.17%. Regarding `N#CC(CCc1ccc(Cl)cc1)(Cn1cncn1)c1ccccc1` (stereo not given), the Potency is 21.7 µM (active).

With `ClCC(Cl)(Cl)Cl`, the “activation” value was 0.369%. Regarding `COc1cc(C[C@@H](C)N)c(OC)cc1C`, the “activation” value was -0.534%. For the compound `CCOP(=O)(OCC)OP(=O)(OCC)OCC`, the “activation” value is -3.25%. As for `CCC(Cl)[N+](=O)[O-]` (stereo not given), the “activation” value is -1.73%.

Regarding `CNC(=O)N(C)c1nc2ccccc2s1`, the Potency was 24.3 µM (active). Regarding `CC(=O)CC(c1ccc(Cl)cc1)c1c(O)c2ccccc2oc1=O` (stereo not given), the “activation” value was 0.0771%. On to `COP(N)(=S)Oc1ccccc1C(=O)OC(C)C` (stereo not given), for which the Potency was 30.6 µM (active).

For the compound `CCC(=O)C(CCN(C)C)(c1ccccc1)c1ccccc1`, the “activation” value was 8.89% [at 42.5 µM]. With `N#CC(Cl)(Cl)Cl`, the “activation” value was -0.321%.

`CC(C(O)c1ccccc1)N(C)C/C=C/c1ccccc1` (stereo not given): the “activation” value is 2.82% [at 42.5 µM].

For `CCOP(=S)(OCC)SCSc1ccc(Cl)cc1`, the Potency was 27.3 µM (active). Take `O=[N+]([O-])c1cccc(O)c1`: the “activation” value was 10.6%. The same measure, in the same setting: the value for `Clc1cccc(N2CCNCC2)c1` was -3.01% [at 42.5 µM]; that for `N#CCBr` was -4.51%; that for `O=C(O)c1ccc2[nH]cc(CCCCN3CC=C(c4ccccc4)CC3)c2c1` was -2.66% [at 42.5 µM]. The same measure, in the same setting: the value for `N#CC(O)c1ccccc1` (stereo not given) was 4.68%; that for `CC(Cl)(Cl)[N+](=O)[O-]` was -0.2%; that for `CC1(C(=O)Nc2ccc(O)c(Cl)c2Cl)CCCCC1` was -1.84%. `O=C(Cc1ccccc1)OCc1ccccc1`: the “activation” value was -4.76%. `O=NN1CCN(N=O)CC1`: the “activation” value is 4.24%. In the case of `CN(N=O)C(N)=O`, the “activation” value is 0.576%.

Take `ClC(Cl)C(Cl)Cl`: the “activation” value was -1.04%.

Turning to `CC(N)=S`, the “activation” value is 0.0199%.

Consider `CCCCN(CCCCO)N=O`, for which the “activation” value is -4.19%. As to `CCC#N`, the “activation” value is -0.786%.

For `CN(C)CCc1ccc(O)cc1`, the “activation” value was -3.35% [at 42.5 µM].

Consider `C=CCC1=C(C)[C@@H](OC(=O)[C@@H]2[C@@H](C=C(C)C)C2(C)C)CC1=O`, for which the Potency was 24.3 µM (active).

As for `CNCC(=O)c1ccc(O)c(O)c1`, the “activation” value was -0.733% [at 42.5 µM]. As for `CCOC(=O)N(C)C(=O)CSP(=S)(OCC)OCC`, the Potency was 34.4 µM (active). `CCCCc1ccc(O)cc1`: the “activation” value was -0.388%.
